Test results: PubChem BioAssay (NCI)
The panel holds about 83,000 compounds, 20% with a hit somewhere; the sample as a whole holds those more often.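 Method: cells in 96-well plates; compound added at one concentration; 48 h incubation; percent growth measured; values under 10 scored active.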 Values without a mark were called inactive. Activity calls are given as the source filed them.

Columns and labels:
Experiment in all cases: NCI-60 one-dose screen, 48 h (100 = growth as untreated, 0 = no growth, -100 = all killed)
Settings in all cases: 10 µM unless noted
HCT-15 colon = system: HCT-15 colon
HT29 colon = system: HT29 colon
SNB-75 CNS = system: SNB-75 CNS
SNB-19 CNS = system: SNB-19 CNS
U251 CNS = system: U251 CNS
PC-3 prostate = system: PC-3 prostate
SK-MEL-5 melanoma = system: SK-MEL-5 melanoma
UACC-62 melanoma = system: UACC-62 melanoma
LOX IMVI melanoma = system: LOX IMVI melanoma
SK-MEL-28 melanoma = system: SK-MEL-28 melanoma

Row | Compound | growth (HCT-15 colon) | growth (HT29 colon) | growth (SNB-75 CNS) | growth (SNB-19 CNS) | growth (U251 CNS) | growth (PC-3 prostate) | growth (SK-MEL-5 melanoma) | growth (UACC-62 melanoma) | growth (LOX IMVI melanoma) | growth (SK-MEL-28 melanoma)
1 | COc1ccc2[nH]c(O)c(/C=c3/ccc4c(c3)N=C(c3ccc(C(F)(F)F)cc3)N=4)c2c1 | 53.9% | 80% | 60.7% | 81.4% | 51.6% | 43.1% | 79.1% | 86% | 58.2% | 83.9%
2 | Clc1ccc2c(c1)-n1cccc1C(c1ccc3ccccc3c1)=NC2 | 77.2% | 74.1% | 83.2% | 79.1% | 95.6% | 79.8% | 95.8% | 78.3% | 112% | 100%
3 | CN(CCO)c1ccc(N2Cc3ccccc3OC3=C2C(=O)c2c(O)ccc(O)c2C3=O)cn1 | -83.6% (active) | -49% (active) | -13.7% (active) | 6.43% (active) | -24.8% (active) | -14.8% (active) | -94.9% (active) | -88.3% (active) | -86.6% (active) | -83.4% (active)
4 | CCC1CCc2nc3sc(C(=O)Nc4cccc(F)c4)c(N)c3cc2C1 (stereo not given) | 31.7% | 33.5% | 51.7% | 76.9% | 56.3% | 63.6% | 41.9% | 39.5% | 61.3% | 59.7%
5 | COc1ccccc1NC(=O)OCC12COCN1COC2 | 97.2% | 109% | 97.6% | 94.4% | 91.1% | 101% | 99.5% | 99.7% | 107% | 108%
6 | C=CCn1c(C)nc2cc(Nc3nc(Nc4ccc5nc(C)n(CC=C)c5c4)nc4ccccc34)ccc21 | 107% | 103% | 90.8% | 100% | 94.4% | 95.8% | 99.7% | 95.8% | 93.3% | 106%
7 | O=C(Nc1ccccc1)C(CCCCN1C(=O)c2ccccc2C1=O)N1C(=O)c2ccccc2C1=O (stereo not given) | 102% | 107% | 88.5% | 101% | 102% | 98.5% | 101% | 98.9% | 101% | 107%
8 | Clc1cc(Br)ccc1-c1ccc(CNCC2CCNCC2)o1 | 55.1% | 31.7% | 9.93% (active) | 42.1% | 16.9% | 54.1% | 61.5% | 59.4% | 23.4% | 42.3%
9 | N#Cc1ccc(NC(=O)Nc2nc3ccc(OC(F)(F)F)cc3s2)cc1 | 0.568% (active) | -3.66% (active) | -8.15% (active) | 15.1% | 4.34% (active) | 2.88% (active) | -53.3% (active) | 2.82% (active) | 1.35% (active) | 19.3%
10 | COc1cc(C2CC(c3ccc(Nc4ccnc5cc(Cl)ccc45)cc3)=NN2c2ccccc2)cc(OC)c1OC (stereo not given) | 45.5% | 44.2% | 72.6% | 79.7% | 60.5% | 60.8% | 49.5% | 49.9% | 58.7% | 79.1%
11 | O=C(Nc1ccc(OS(=O)(=O)c2ccc(F)cc2)cc1)C12CC3CC(CC(C3)C1)C2 | 42.3% | 7.52% (active) | 101% | 77.9% | 84% | 38% | 28.3% | 68% | 61.6% | 79.7%
12 | c1ccc(C2=Nc3ccccc3SC2)cc1 | 105% | 109% | 77.6% | 109% | 94.9% | 66.4% | 105% | 96.7% | 90.4% | 109%
13 | CC(=O)c1c(O)c(C)c(O)c2c1OC1=CC(=O)/C(=C(/C)N)C(=O)C12C (stereo not given) | 83.3% | 65.1% | 91.5% | 103% | 94.7% | 85.1% | 88.4% | 77.8% | 86.6% | 105%
14 | CC(CN1CCN(CCOCCO)CC1)CN1c2ccccc2Sc2ccc(Cl)cc21 (stereo not given) | 32.7% | -30.1% (active) | 69.7% | 100% | 58.6% | 43.9% | 16.1% | -42.8% (active) | 20.5% | 49%
15 | COc1cc(C2Nc3ccccc3S2)cc(CN2CCOCC2)c1O (stereo not given) | 52.3% | 93.4% | 46% | 75.9% | 86.7% | 82.1% | 50.6% | 57.3% | 78.2% | 68.6%
16 | CCCCCCCCCCC(C(O)c1ccccc1)N1CCCCC1 (stereo not given) | 16.8% | -10.5% (active) | 63.1% | 43.7% | 28% | 25.7% | -94.3% (active) | -9.77% (active) | -30.5% (active) | -15.9% (active)
17 | CCc1ccc2c(c1)N(CCO)C1=C(C(=O)OC1)C2c1cccc(Cl)c1 (stereo not given) | 15.9% | 4.49% (active) | 18.9% | 36.4% | 18.1% | 28.8% | 32.1% | 21.8% | 44.3% | 50.3%
18 | O=c1cc(N2CCOCC2)oc2c(-c3ccc4c(c3)OCCO4)csc12 | 16.9% | 10.8% | -16.6% (active) | 25.6% | 31.2% | 21.8% | -7.05% (active) | -1.9% (active) | 10.3% | 22.3%
19 | O=C(C=P(c1ccccc1)(c1ccccc1)c1ccccc1)CCl | -18.2% (active) | -54.2% (active) | 7.49% (active) | 69.1% | 34.7% | 8.54% (active) | -4.76% (active) | -78.3% (active) | -85.5% (active) | -6.08% (active)
20 | Cc1ccc2oc(=O)cc(-c3nc4ccc([N+](=O)[O-])cc4[nH]3)c2c1 | 59.4% | 70.9% | 70.1% | 61.4% | 41.9% | 48.9% | 28.9% | 39.5% | 67.7% | 63.7%
21 | COC(=O)C1(C)COP(=O)(NC23CC4CC(CC(C4)C2)C3)OC1 (stereo not given) | 101% | 100% | 94.9% | 104% | 99.5% | 94.6% | 99.9% | 109% | 98.2% | 98.7%
22 | Cc1cc(C#Cc2ccccc2)ccc1-n1c(/C=C/c2ccc(F)cc2)nc2ccccc2c1=O | 69.8% | 59.3% | 86.5% | 88.5% | 82% | 18.2% | 36.8% | 55.1% | 71.2% | 94.4%
23 | Cc1ccc(NC(=O)c2nc(S(C)=O)oc2-c2ccc(F)cc2)cc1Nc1nccc(-c2cccnc2)n1 (stereo not given) | 0.45% (active) | 1.98% (active) | 95.6% | 74.2% | 39.2% | 72.9% | 68.3% | 65% | -72.1% (active) | 76.5%
24 | CCSc1ccc([C@@H]2[C@@H](N)C(=O)N2c2cc(OC)c(OC)c(OC)c2)cc1 | 19.9% | 12.1% | 36.2% | 32% | 28.1% | 28.5% | 20% | 33.9% | 50.7% | 61.6%
25 | COc1c(B(O)O)cccc1-c1nc2c(F)cc3n[nH]c(C)c3c2c2c1CCCC2 | 18.3% | 17% | -21.6% (active) | 18.1% | 13.6% | 27.3% | 20.4% | 3.54% (active) | 11.8% | 25%
26 | COc1ccc(/C=C(/C(=O)N2CCN(c3ccccc3)CC2)c2cc(OC)c(OC)c(OC)c2)cc1N | 14.6% | 7.35% (active) | 53.3% | 24.5% | 14.5% | 26.7% | 7.37% (active) | 27.9% | 27.2% | 64%
27 | C#CC[C@@H]1C[C@]2(C)[C@H]3CC[C@@H]4[C@H]5C(C(=C)C)CC[C@]5(C(=O)NCCCCCCCCN)CC[C@@]4(C)[C@]3(C)CC[C@H]2C(C)(C)[C@H]1OC(C)=O (stereo not given in full) | 67.5% | 30.5% | 80.3% | 92.1% | 71.1% | 55.3% | 98% | 108% | 55% | 113%
